± gives the uncertainty stated by the source.
These molecules were tested on HEK293T-Rex ERSE-FLuc (assay: ERSE-FLuc reporter activation, triplicate confirmation, relative to 500 nM thapsigargin (% of thapsigargin); higher = stronger ATF6/ERSE reporter activation). Settings: 6.8 µM; 18 h; screen: confirmation.
Description: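 HEK293T-Rex cells stably expressing the ERSE-firefly luciferase (BiP promoter, ATF6-preferring) or XBP1-splicing Renilla luciferase (IRE1/XBP1s) reporter, 1536-well plates, compound at 6.8 µM for 18 hr at 37 °C; luminescence read […] and expressed as % activation = 100*(compound - median DMSO)/(median 500 nM thapsigargin - median DMSO). Primary screen was single-pass; confirmation screen in triplicate (mean ± SD).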

| Compound | ERSE-FLuc reporter activation |
| --- | --- |
| COc1ccc(-c2cc(C(=O)Nc3cc(C)ccc3O)on2)cc1OC | 33.8 ± 1.9 |
| O=C(Nc1ccccc1O)c1ccc(NS(=O)(=O)c2cccc3cccnc23)cc1 | 25.6 ± 8.1 |
| O=[N+]([O-])c1ccc2nc(/C=C/c3ccccc3)[nH]c2c1 | 25.2 ± 1.7 |
| CC(=O)Oc1ccc2cc(NC(=O)c3ccc(C)cc3)c(=O)oc2c1 | 29.7 ± 6 |
| COc1cccc(Nc2nc(-c3ccc(OC)c(F)c3)cs2)c1 | 25.2 ± 4.3 |
| CC(C)NC(=O)c1cc(-c2ccc(O)cc2)on1 | 25.8 ± 3 |
| CN(c1ccccc1)S(=O)(=O)c1cccc(C(=O)NCCc2ccc(O)c(O)c2)c1 | 44.7 ± 3.8 |
| COc1ccc(-n2nnnc2SCC(N)=O)c(OC)c1 | 34.5 ± 5.7 |
| Cc1cc2nc(/C(C#N)=C/c3ccco3)[nH]c2cc1C | 34.1 ± 8.6 |
| Nc1ccc2nc(-c3cc(Cl)c(N)c(Cl)c3)[nH]c2c1 | 35.6 ± 10 |
| CCOc1cc(/C=C2/NC(=O)N(Cc3ccc(F)cc3)C2=O)ccc1O | 32.8 ± 5.4 |
| Cc1cc(C)nc(Nc2nc(-c3ccc(O)c(O)c3)cs2)n1 | 47.4 ± 6.5 |
| Cc1ccc(O)c(NC(=O)c2cc(CC(C)C)on2)c1 | 84.4 ± 15 |
| COc1cc(/C=C/c2ccc(O)c(OC)c2)ccc1O | 35.9 ± 9.1 |
| N#Cc1c(NC(=O)c2cnccn2)sc2c1CCCC2 | 40.2 ± 22 |
| C=CCNC(=O)c1sc2nc3cc(C)c(C)cc3cc2c1N | 30.2 ± 5.3 |
| CN(C)/C=N/C1=C(C#N)C(c2ccc3c(c2)OCO3)c2ccc3ccccc3c2O1 (stereo not drawn) | 26.1 ± 9.6 |
| Nc1ccc2nc(-c3ccc(Cl)cc3)[nH]c2c1 | 33.6 ± 2.4 |
| COc1ccc(/C=N/c2sc3c(c2C(N)=O)CCCC3)cc1 | 26.4 ± 4.8 |

| Compound | ERSE-FLuc reporter activation |
| --- | --- |
| O=C(NC(c1ccccc1)c1ccccc1)c1csc(-c2cnccn2)n1 | 30.5 ± 7.8 |
| O=C(/C=C/c1ccco1)Nc1ccccn1 | 27.7 ± 4.8 |
| CCCCNC(=O)c1cc(-c2ccc(F)cc2)on1 | 40.8 ± 5.3 |
| c1ccc2cc(-c3cnnc(N4CCOCC4)n3)ccc2c1 | 29 ± 8.7 |
| O=C(N/N=C/c1ccc(O)c(O)c1)c1cccc(Cl)c1 | 32.8 ± 3.2 |
| O=C(CCCCCCC(=O)Nc1ccccc1)NO | 59.2 ± 17 |
| Nc1ccccc1NC(=O)c1ccc(C(F)(F)F)cc1 | 27.2 ± 5.7 |
| COc1ccc(-c2csc(-c3ccc(O)cc3)n2)cc1 | 29.4 ± 5 |
| O=[N+]([O-])c1ccc(/C=C/c2ccc(O)cc2)cc1 | 28.8 ± 3.3 |
| Oc1ccc(/C=N/Nc2cccc(Cl)n2)c(O)c1 | 31 ± 7.1 |
| O=C1NC(=Nc2ccc(F)cc2)S/C1=C\c1ccc(O)c(O)c1 | 32.4 ± 2.3 |
| C/C(=N\NC(=O)c1n[nH]c2c1CCCC2)c1ccc2ccccc2c1 | 30.7 ± 2.6 |
| C=CCNC(=O)c1cc(-c2ccc(F)cc2)on1 | 25.1 ± 4.7 |
| CCOc1cc(C2C(C(=O)OC3CCCCC3)=C(C)NC3=C2C(=O)CC(c2ccc(OC)cc2)C3)cc(Br)c1O (stereo not drawn) | 27.2 ± 9.1 |
| CCCCCCc1ccc(-c2ncc(N)cn2)cc1 | 33.2 ± 4.7 |
| O=C(N/N=C/c1cccc2ccccc12)c1ccc2c(c1)OCO2 | 29.9 ± 4.3 |
| COc1ccccc1/C=N/Nc1nc(-c2ccccc2)cc(=O)[nH]1 | 25.2 ± 1.8 |
| NC(=O)c1c(NC(=O)COc2ccccc2)sc2c1CCC2 | 27.1 ± 3.2 |
| N#Cc1ccc(-c2cccs2)nc1SCc1ccccn1 | 25.2 ± 6.2 |
